Compounds with a hit are over-represented: about 2.1% of the library has one in this group of screens.
Abeta yeast res: qHTS for compounds that reverse cellular toxicity of Amyloid beta (A-beta) peptide in yeast: Primary Screen | yeast expressing A-beta42, growth rescue, OD600, 48 h; response scale: 0% DMSO, 100% iron-clioquinol control | Potency, µM (titrated, usually from 46.1 µM), usual class: activators | hit rate 0.063% among 410,000 | AID 1347071, 2019; note: nearly all actives have a fitted effect of over 55% in size
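Growth rescue measured by 600 nm absorbance after 48 h yeast culture at 30 C with compound. Values normalized between DMSO and an equimolar ferric chloride plus clioquinol control.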
TDP-43 yeast inh: qHTS of TDP-43 Inhibitors | Potency, µM (doses to about 46.1 µM), for inactives: at the top dose growth rescue (activation), most hits filed as activators | hit rate 1.8% among 410,000 | TDP-43 expressing yeast growth rescue, BacTiter-Glo, 24 h; note: % of control where 0% means no effect; nearly all actives have a fitted effect of over 50% in size
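Luminescence from BacTiter-Glo reports growth of TDP-43-expressing yeast after 24 hr at 30 deg C with compound. Cells were raffinose-pregrown to mid-log, then seeded in galactose medium at OD600=0.02.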
aSyn yeast inh: qHTS of alpha-syn Inhibitors | hit rate 0.14% among 370,000 | AID 652106, 2013 | Potency, µM (top dose mostly 46.1 µM), for inactives: at the top dose growth rescue (activation), actives largely listed as activators | Yeast expressing alpha-synuclein, growth rescue, BacTiter-Glo, 24 h; note: % of control where 0% means no effect; nearly all actives have a fitted effect of over 65% in size
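Readout is rescue of growth in alpha-synuclein-expressing yeast, so inhibitors of toxicity appear as activators. Growth after 24 hr at 30 deg C in galactose medium is quantified by luminescence.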
FUS suppressor: qHTS for Suppressors of FUS Proteinopathy: Primary screen using FUS-linked yeast assay. S. cerevisiae FUS-expressing, growth rescue, OD600, 24 h. hit rate 0.24% among 390,000. Potency, µM (top dose mostly 76.6 µM), hits mostly activators;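 note: plate controls were DMSO vehicle for no effect and reference control for full effect; nearly all actives have a fitted effect of over 55% in size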
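Galactose (2%) drives FUS expression in yeast precultured in raffinose; seeding density OD 0.005. Test compounds incubated 24hr at 30C and 99% humidity before absorbance at 600 nm was measured.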
An asterisk follows results filed as active; i = inactive; u = inconclusive; x = no result given. Calls come from the whole dose curve; as a rule, active = well fitted curve in the direction sought with a large enough effect; inconclusive = small, poorly fitted or top-dose-only effect, or another doubt; inactive = no such curve, though single readings can be large; an effect the other way counts as inactive or inconclusive. Potency is the fitted concentration of half-maximal effect.

SMILES	Abeta yeast res	TDP-43 yeast inh	aSyn yeast inh	FUS suppressor
COc1cc(COCC(O)CN2CCN(Cc3ccccc3)CC2)cc(OC)c1OC (configuration not stated)	i	14%	-1%	i
C#CCOCCOCCOCCNc1nc(N2CCN(C(=O)CCCCCCCCCCNC(=O)[C@H](CCCCN)n3cc(C[C@@H](C)CC)nn3)CC2)nc(N2CCN(C(=O)CCCCCCCCCCNC(=O)[C@H](CCCCN)n3cc(C[C@@H](C)CC)nn3)CC2)n1	i	-90%	-75%	u
CC1=C(C(=O)OCc2ccc3c(c2)OCO3)C(c2ccc(F)cc2)NC(=O)N1 (configuration not stated)	i	-10%	0%	i
O=C(Nc1ncc2c(n1)-c1ccccc1CC2)c1ccccc1	i	13µM*	-1%	i
CCCCNc1c(-c2ccc(OC)c(Sc3ccc(OC)cc3)c2)nc2cnccn12	i	32µM*	16%	u
COc1cc2c(cc1OC)C(C)N(C(=O)c1cccc([N+](=O)[O-])c1)CC2 (configuration not stated)	i	13µM*	22µM*	i
O=C(c1ccccc1Cl)c1c(O)c2ccccc2oc1=O	i	-11%	-14%	i
Cc1ccc(-c2cc(-c3ccccc3Cl)c(C#N)c(N)n2)o1	i	u	4%	i
C[C@@]12C(=O)Nc3ccc(Cl)cc3C(=O)N1[C@H]1c3cc(Br)ccc3OC[C@@H]1[C@@H]2c1ccccc1	i	10%	10%	28µM*
COc1ccc(NC(=O)CS(=O)c2ccc(F)cc2)cc1 (configuration not stated)	i	-12%	-2%	i
COc1c(C)cccc1C(=O)Nc1cccc2ccc(C)nc12	i	22µM*	x	i
Cc1[nH]c2ccccc2c1/C=N/Nc1ccc([N+](=O)[O-])cc1	i	2.8µM*	10%	i
O=C1c2ccccc2C(=O)N1CC1CO1 (configuration not stated)	i	-20%	-8%	i
COC(=O)c1ccc(Cl)c(NS(=O)(=O)c2ccc3c(c2)OCCO3)c1	i	25µM*	6%	i
CCC(=O)NC(Cc1ccccc1)c1nc2ccccc2[nH]1 (configuration not stated)	i	7%	1%	i
Cc1ccc(-n2nc(C)c3c(C)cc(=O)n(CC(=O)Nc4ccc(Br)cc4F)c32)cc1	i	-26%	x	i
CCCCN(CCCC)C1=C(C(=O)c2ccccc2)N(CC)S(=O)(=O)c2ccccc21	u	u	u	i
N#Cc1ccc(OCC(=O)N/N=C2\CCc3ccccc32)cc1	i	2%	-2%	i
C#CCOCCOCCOCCNc1nc(N2CCOCC2)nc(N2CCN(C(=O)[C@H](Cc3ccc(O)cc3)n3cc([C@@H](N)C(C)CC)nn3)CC2)n1 (some centres not stated)	i	-7%	11%	i
Clc1ccc(-c2cc3nc(NCc4cccc(Cl)c4)ccn3n2)cc1	i	35µM*	-42%	i
CC(=O)n1cc(N(C(=O)CCl)c2ccc(Cl)cc2)c2ccccc21	i	22µM*	2%	i
O=C(NCc1csc(-c2cccs2)n1)C1CCC1	i	0%	3%	i
CC1(C(=O)Nc2cccc(C#N)c2)CCN1C(=O)C/C=C/c1ccccc1 (configuration not stated)	i	0%	-1%	u
Cc1cc(Cl)ccc1Oc1ncnc2onc(C)c12	i	17%	-3%	i
CC1(C(=O)NS(=O)(=O)c2ccccc2Cl)CCN1C(=O)C1CC1 (configuration not stated)	i	35%	-2%	i
SMILES	Abeta yeast res	TDP-43 yeast inh	aSyn yeast inh	FUS suppressor
CC1(C)Cc2ccccc2C(=NCCCC(=O)O)N1	i	-14%	-18%	i
Cc1ccc2c(c1)[C@H]1[C@H](CO2)[C@H](c2ccccc2)[C@]2(C)C(=O)N(Cc3ccc(F)cc3)CC(=O)N12	16µM*	21%	0%	i
S=c1[nH]nc(-c2cc(-c3ccccn3)nc3ccccc23)o1	i	3.2µM*	14%	i
NC1=C(Br)C(=O)c2ncccc2C1=O	i	11µM*	-6%	x
CCCn1c(C)cc(C(=O)COc2ccc(-c3nnco3)cc2)c1C	i	28µM*	11%	i
O=C(Nc1ccccc1)c1cc(C2CCCCN2C(=O)OCc2ccccc2)on1 (configuration not stated)	i	17%	12%	i
CC(=O)Nc1ccc(C(=O)OCC(=O)c2ccc(S(=O)(=O)N3CCCCC3)cc2)cc1	i	0%	-4%	7.9µM*
C/C(=N\Nc1cc(C)nc(-c2ccccc2O)n1)c1ccccc1O	i	11µM*	-9%	i
Fc1cccc(Cc2noc(CN3CCCN(C4Cc5ccccc5C4)CC3)n2)c1	i	-18%	4%	i
CSc1cccc(NC(=O)c2c(Cl)cnn2C)c1	i	u	2%	i

Bioassay records deposited in PubChem by National Center for Advancing Translational Sciences (NCATS).
